Screens (PubChem BioAssay)
A selection: hits, their analogues and other compounds. The true share with any hit is near 0.9%.
SRC3 TRFRET art: TR-FRET detection interference compounds, artefact control for PPARgamma SRC-3 recruitment agonists, biochemical, TR-FRET ratio. AID 1048, 2008. TR-FRET ratio at 8 µM. 0.39% of 99,000 active. TR-FRET artefact counter-screen, PPARgamma/SRC-3 format; hits give high values
SRC2 TRFRET art: TR-FRET signal artefacts, primary screen, artefact control for PPARgamma SRC-2 agonist project, biochemical; TR-FRET artefact counter-screen; hits give high values; TR-FRET ratio at 8 µM; 0.4% of 200,000 active; AID 1049, 2008
PPARg SRC3 recr: PPARgamma agonists recruiting SRC-3 coactivator, primary screen, biochemical; Peroxisome proliferator-activated receptor gamma (Homo sapiens), P37231; biochemical PPARgamma/SRC-3 coactivator recruitment assay; activation, % at 8 µM; 0.26% of 200,000 active; in the data active = activation above about 23%
Target sequence (P37231 whole entry, looked up): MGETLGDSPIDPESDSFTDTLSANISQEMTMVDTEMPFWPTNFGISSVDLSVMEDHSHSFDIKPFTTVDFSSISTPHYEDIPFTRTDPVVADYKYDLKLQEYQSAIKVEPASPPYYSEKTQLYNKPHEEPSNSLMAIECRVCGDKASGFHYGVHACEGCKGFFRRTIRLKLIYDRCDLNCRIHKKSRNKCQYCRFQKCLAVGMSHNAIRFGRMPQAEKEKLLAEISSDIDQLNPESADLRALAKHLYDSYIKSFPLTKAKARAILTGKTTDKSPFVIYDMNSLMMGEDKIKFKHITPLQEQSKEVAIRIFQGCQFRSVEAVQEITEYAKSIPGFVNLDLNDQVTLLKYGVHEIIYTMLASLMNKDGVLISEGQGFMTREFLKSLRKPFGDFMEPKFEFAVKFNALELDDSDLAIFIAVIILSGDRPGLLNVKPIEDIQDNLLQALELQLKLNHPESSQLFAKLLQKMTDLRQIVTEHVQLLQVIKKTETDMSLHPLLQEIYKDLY
SRC1 TRFRET art: TR-FRET detection interference compounds, primary screen, artefact control for PPARgamma SRC-1 recruitment agonists, biochemical, TR-FRET emission ratio | TR-FRET detection artefact counter-screen; hits give high values | 0.34% of 99,000 active | TR-FRET ratio at 8 µM; in the data active = TR-FRET ratio above about 2300
PPARg SRC-1 ag: PPARgamma agonists recruiting SRC-1 coactivator, primary screen, biochemical. 0.41% of 200,000 active. PPARgamma-SRC-1 coactivator recruitment biochemical assay. Peroxisome proliferator-activated receptor gamma (Homo sapiens), P37231. AID 631, 2007. activation, % at 8 µM; in the data active = activation above about 19%
PPARg SRC2 recr: agonists of PPARg-SRC-2 recruitment, primary screen, biochemical, HTS. PPARgamma LBD-SRC-2 recruitment. activation, % at 8 µM. 0.34% of 200,000 active; in the data active = activation above about 22%
A number is an active result; – = inactive; · = not tested or not shown. Rule as the data show it, unless noted: active = TR-FRET ratio above about 2000; inactive = the rest.

SMILES | SRC3 TRFRET art | SRC2 TRFRET art | PPARg SRC3 recr | SRC1 TRFRET art | PPARg SRC-1 ag | PPARg SRC2 recr
O=C(N/N=C/c1ccc(O)cc1)c1csc2ccccc12 | · | – | – | · | 46 | –
CCOC(=O)C1=C(C)NC(SCC(=O)O)=NC1c1ccccc1 (configuration not stated) | – | 2481 | – | – | – | 40.4
CN1CCN(C(=O)c2cc(C(C)(C)C)cc(C(C)(C)C)c2)CC1 | – | – | – | – | – | –
C=COC(=O)CSc1nc(-c2cccs2)ccc1C#N | · | 2052 | – | · | – | –
CCOc1cc(CNc2ccc(N3CCCC3)cc2)cc(Cl)c1OC | – | 2050 | – | – | – | –
O=S(=O)(c1ccccc1)c1cnn2c(C(F)(F)F)cc(-c3ccc(F)cc3)nc12 | · | – | – | · | 21.3 | –
CC[n+]1ccccc1/C=C/c1ccc(N(C)C)cc1 | – | – | – | – | – | –
CCn1c(CNC(=O)Cc2ccc(OC)cc2)nnc1SCCOc1ccccc1 | · | – | – | · | – | –
O=C(c1cc(COc2ccc(F)cc2Cl)on1)N1CCCC(OCc2cccnc2)C1 (configuration not stated) | – | 2120 | – | – | – | 40
COc1cccc(-c2nn(-c3ccccc3)cc2C(=O)OCC(=O)Nc2ncc(Cl)cc2Cl)c1 | 3059 | 2626 | – | 2559 | – | –
CCCCCn1c(CN2CCN(C(=O)OCC)CC2)nc2c1c(=O)n(C)c(=O)n2C | · | – | – | · | – | –
NC(=O)c1c(NC(=S)Nc2ccccc2)sc2c1CCCC2 | – | – | – | 2381 | – | –
O=S(=O)(c1ccccc1)c1cnn2c(C(F)(F)F)cc(-c3ccccc3)nc12 | · | – | – | · | – | –
C=C(C)C1CC=C(C)/C(=N/NC(=O)c2ccoc2C)C1 (configuration not stated) | – | – | – | – | – | –
CNCCCOc1cc(C)cc(C)c1C | – | – | – | – | – | –
COC(=O)CCNc1n[nH]c(=O)[nH]c1=O | – | – | – | – | – | –
COc1ccc(C(=O)NCC(=O)N=Nc2c(O)n(Cc3ccccc3)c3ccccc23)cc1OC | – | 2099 | – | – | – | 34
COc1ccc(NS(=O)(=O)c2c(C)n(C)c(=O)n(C)c2=O)cc1OC | · | – | – | · | – | 24
O=c1c2ccccc2nc(-c2ccccc2)n1CCCN1CCOCC1 | · | – | – | · | 18.8 | –
O=C(Nc1nnc(C(F)(F)F)s1)c1ccc(Br)s1 | 2443 | 2104 | – | – | – | –
Cc1nnc(NC(=O)c2ccc3ccccc3n2)s1 | – | – | – | – | – | –
CCOc1nc(NC(=O)NS(=O)(=O)c2cccc(Cl)c2)nc(-c2ccccc2)n1 | – | – | – | – | – | –
CN1CCc2c(sc3c2C(=O)NC(c2ccc(-c4cccc(Cl)c4)o2)N3)C1 (configuration not stated) | – | – | – | 2385 | – | –
Cc1csc(NC(=O)CSc2nnc(NC(=O)C3CC(=O)N(c4ccccc4)C3)s2)n1 (configuration not stated) | – | – | – | 2325 | – | –
CCC(CC)C(=O)Nc1nnc(-c2cccs2)s1 | · | – | – | · | – | –
SMILES | SRC3 TRFRET art | SRC2 TRFRET art | PPARg SRC3 recr | SRC1 TRFRET art | PPARg SRC-1 ag | PPARg SRC2 recr
Cc1nc2ncccn2c1-c1csc(Nc2ccccc2)n1 | – | – | – | – | – | –
Cc1cccc(C(=O)NNC(=O)CN2C(=O)c3ccccc3C2=O)c1 | – | – | – | – | – | –
Cn1ccnc1C1CCCCN1Cc1nc(-c2ccc3c(c2)OCO3)no1 (configuration not stated) | – | – | – | 3563 | 38.5 | –
CC(C)=C(NC(=O)c1ccccc1)C(=O)Nc1cccc(C(=O)O)c1 | – | – | – | – | – | –
O=C(CN1CCN(S(=O)(=O)c2ccccc2)CC1)Nc1ccc([N+](=O)[O-])cc1 | – | – | – | – | – | –
COc1ccc(NC2CC(=O)N(c3cc([N+](=O)[O-])ccc3C)C2=O)cc1 (configuration not stated) | – | – | – | – | – | –
COc1cnn(-c2ccccc2)c(=O)c1SCc1ccc(Cl)c(Cl)c1 | · | – | – | · | – | –
O=C(Oc1ccc(Nc2ncnc3ccccc23)cc1)c1cccnc1 | – | – | – | – | – | –
CCOc1ccc(CCNC(=O)CSc2nnnn2C)cc1OCC | – | – | – | – | – | –
O=C(COC(=O)[C@@H]1CC(O)CN1S(=O)(=O)c1ccc2c(c1)OCCO2)NCc1ccc(F)cc1 (some centres not stated) | – | – | – | – | – | –
Cc1ccc2cc(C#N)c(NCc3ccccc3)nc2c1 | 2317 | – | – | 2504 | – | –
Cn1c(=O)cc(SCC(=O)NCC2COc3ccccc3O2)c2ccccc21 (configuration not stated) | · | – | – | · | – | –
O=C(Nc1ccc(N2CCCCC2)cc1)c1ccccc1 | · | – | – | · | 19 | –
CCOc1ccc(CCNC(=O)CSc2nn(-c3ccc(C)c(Cl)c3)c(=S)s2)cc1OCC | – | – | – | 2577 | 30 | –
Cc1ccc(C(=O)NCCc2ccc(S(=O)(=O)N3CCCC3)cc2)cc1 | – | – | – | – | – | –
O=C(CSc1nc2ccccc2s1)Nc1cc(S(=O)(=O)N2CCOCC2)ccc1Cl | 2069 | – | – | – | – | –
CC(=O)Nc1ccc(-c2nnc(SCC(=O)c3ccc4c(c3)Cc3ccccc3-4)n2C)cc1 | · | 2129 | – | · | – | –
CN1/C(=C\C(=O)COC(=O)CNC(=O)c2ccc3ccccc3c2)C(C)(C)c2ccccc21 | 3346 | 2236 | – | 3406 | – | –
CCc1nnc(NC(=O)C2CCCN(S(=O)(=O)c3ccc(OC)cc3)C2)s1 (configuration not stated) | – | – | – | – | – | –
Cc1nn(C)cc1C(C)Nc1nc2nonc2nc1N1CCCCC1 (configuration not stated) | – | – | – | – | – | –
O=C(c1ccccc1)c1nn(-c2ccccc2)c2nnc(Cc3ccccc3)c(=O)n12 | · | 2100 | – | · | – | –
CCN1/C(=C/c2ccc3cc(C)ccc3[n+]2C)Sc2ccc3sccc3c21 | 2512 | 2435 | 46 | 3458 | 96 | 53
CCOc1ccc(C(=O)NCCC2=CCCCC2)cc1OCC | – | – | – | – | – | –
Cc1nc(N2CCN(S(=O)(=O)c3ccc(F)cc3)CC2)c2c(-c3cccs3)csc2n1 | 2853 | 2641 | – | 3173 | – | –
CCOC(=O)c1c(-c2ccccc2)csc1NC(=O)c1ccc(S(=O)(=O)N2CC(C)OC(C)C2)cc1 (configuration not stated) | · | – | – | · | – | –
O=c1c2cnn(-c3ccccc3)c2nc(-c2cccs2)n1-c1ccc(Cl)cc1 | · | – | – | · | – | –
Cc1ccc(CSc2nc3ccsc3c(=O)n2Cc2ccccn2)cc1 | – | – | – | – | – | –
